# Measured values reported in PubChem BioAssay AID1508600 (Functional Genomics Laboratory (NCATS/FGL), 2020).
# Out of some 53,000 sequences screened, about 3,700 (7%) were called active. This excerpt belongs to a sample that is enriched for actives. Values without a mark were called inactive.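 Rule for the calls: active = gene knockdowns whose robust z-score for IL-1 alpha signal is at least 2 or at most -2, so actives lie on both sides; inactive = the rest.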
# Test: Components of the Cytosolic LPS Sensing Pathway: Gene Identification via Genome-wide siRNA Screen;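 note: robust z of the log signal after scaling to non-targeting control siRNA wells of the plate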
# Settings: RAW264.7 macrophages, IL-1a HTRF, actives lie on both sides, screened at 100 nM (by protocol), cells primed 5 h with Pam3CSK4 first
# Method in brief: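 RAW264.7; siRNA 100 nM final, RNAiMAX, 48h 37 degrees C; Pam3CSK4 5 h; LipidA + TransIT-TKO 24 h; IL-1a HTRF; CellTiter-Glo viability; robust z vs negative-control median.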
row,Sequence,z-score
1,GUGGCAGCACGACCUAUUCTT against Alyref2,-0.175
2,GCUGAUGGAGAGUUAUUUGTT against Rcbtb1,0.675
3,GCUCCUAGUGUUUUUGUGGTT against Rplp0,-2.91 (active)
4,GGGAAAACACAAAGAAGAATT against Angpt1,0.307
5,GCAAUUUGCUCAUCUCUAATT against Dcc,1.89
6,GGAGUACGACUACUACGGUTT against Sfrp5,0.83
7,GGAAAGUUUUGGCGACUACTT against Fbxw19,0.25
8,GGAGCUCUUUGACUUCUUGTT against Uqcrh,0.359
9,CCAUUCUUAGUUCACUAUATT against Rgcc,-2.55 (active)
10,CGGCUCCAGGCAAAUAUGGTT against Ezh1,-1.64
11,GGUGGUUCUGGUGUACAGUTT against Nxf1,-1.98
12,GGAACUAAUGUGCAGGAGGTT against Suclg2,0.459
13,CCCUAAAAGACAAAGUGCUTT against Cmtm3,0.877
14,GGCUGAAGCGCAAGAGGAATT against Wdr46,2.68 (active)
15,GCAUAUGGAGCAACUUGCUTT against Dsg1c,-1.17
16,GCUCGUUUGUGUAUAAGGATT against 4930503L19Rik,0.276
17,GUGUGAACAGAGGCAGAAATT against Xlr3a,-2.46 (active)
18,CCUGUACCUGCGUAUUCAATT against Grap,-1.63
19,GCGAAUGUGUGUAUUCUGGTT against BC055324,-0.791
20,GCAUCAAAAUCGGUUUCUGTT against Lkaaear1,0.759
21,GCUGAUUCCGUGUCCCAACTT against Gng2,3.42 (active)
22,GGAUCCUUCGCUUUUAUCGTT against Nox1,-0.343
23,CCAUCCCGUUCACUAGAGATT against Mypn,-1.73

row,Sequence,z-score
1,GGACUCCUCAUGCUGAAGATT against Cdh13,1.97
2,GGCAUCCACACAGAACAAGTT against Zfp467,-0.287
3,GGAAGAAAUUCCUAAUGAATT against Igsf11,-1.01
4,GGAGAUGAGCUGUAUGUGATT against Nudt19,0.862
5,GCACCCUAAUGUGAUCGCATT against Cdk19,-1.34
6,GCCUUGGUACCAUAAUGCATT against Synm,0.224
7,CCGUUUUCGCUUUGAGAAATT against Smarcad1,4.47 (active)
8,GCCAUAGAAGUAGAAGUAGTT against Rbmx2,-2.29 (active)
9,GACGCAGAUGGUAUUUUUUTT against Orm2,1.24
10,GGAUAUUCAAAUGGGUGCCTT against Bcl7b,0.538
11,GCUACAAGUGUUGCCUGAATT against Slit1,1.21
12,GGAGAAUGAGUGGUAUCUGTT against Msh2,-1.48
13,CCCUCUACACUAUACCACATT against Olfr347,-0.498
14,GCCAGUUUGUGUGCAAAAATT against Lrp1,-0.551
15,GGACUCACAGUUAAAAGUATT against Gtse1,1.2
16,GGUUUACCAGGAAAAUUGATT against Txnrd3,-1.09
17,GGACCAUGUGAUAAUAUCGTT against Als2,-0.599
18,GGCCAAGUUCCAUAUCACCTT against Eefsec,0.46
19,GGAUGCCUAUCACAAGCAGTT against Pacsin1,-0.478
20,GCAUUCACCGUACGUAUUCTT against Id4,0.187
21,GGAUCAUAGUUACAAGGCUTT against L3mbtl2,0.458
22,GGCAUCAAAGACAAUACAATT against Vmn1r15,3.19 (active)
23,GCUACAGCUAUAUCGCUAUTT against Cnot8,0.625

row,Sequence,z-score
1,GGAAUCGGUGGCCAUCAAUTT against Olfr771,0.458
2,GCUUAAUUUCAUUUCAAGGTT against B3gnt5,0.496
3,GGCUCCAACAUAGAAAUGATT against Tpbpa,0.38
4,GGAGUUAGAAACUCAUUUUTT against Ppargc1b,1.5
5,GUACAAGCCACUGGAUCUGTT against Smad6,5.56 (active)
6,GGAACCACUGCUAGCCAGATT against Serpinb6a,0.491
7,GGCUGAACAGGCAUGAUCATT against Rpap1,-3 (active)
8,GGCAUUGACCCUUCUUGGATT against Stam2,-0.395
9,GGACCCAAGAAGUUUUAUUTT against Zbbx,1.3
10,GGUCCAACGAUAUGUUGACTT against Cyp2c67,1.27
11,GCGAAAUCAACAGUCAAUUTT against Ep300,0.458
12,GGAGAACAACAAAGACAAGTT against Hoxb8,2.69 (active)
13,GCCAGUGCUGGUUUGAAAUTT against Clip4,1.67
14,GGACCUGGUCACCAUCUUGTT against Tram2,-0.3
15,GGAAAACUACUGGAACUGGTT against Irgm1,0.415
16,GGGUGACAUGAUUUUAACUTT against Fbh1,-0.727
17,GGAUGAUAUGGCAUACUUUTT against Fam221a,0.803
18,AUGGAAAAAGUGCACAAUCTT against Olfr1061,2.34 (active)
19,CGGCCGUCAGCUUCUUUUATT against Olfr283,-0.204
20,GCCUGAUACCUUGAAGGAATT against Qpctl,-0.382
21,GGCACUACAACGGAACUCATT against Slco5a1,-1.82
22,CCUUUGCCUUCAGUUUUAUTT against Pramel20,0.864
23,GGUCCCAGCAUGUUUACGUTT against Slc2a12,3.04 (active)
